Only some compounds are listed: those with a hit (about 7.6% of all), similar ones and a draw of the others.
p53 reactivation = mutant p53 re-activation in reporter cells; H1299 p53-A138V BP100-luciferase reporter, luminescence, 24 h; Potency, µM (highest dose often 92.2 µM), without a hit: top-dose activity change, positive = activation, usual class: activators; 320,000 compounds, 0.063% hits; AID 504706; further: potency means the concentration at half of the fitted maximal effect; % of control where 0% means no effect; nearly all actives have a fitted effect of over 45% in size
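H1299 (p53-null), stable ts p53-A138V + BP100-Luc; 1000 cells/well, Opti-MEM/10% FBS; cpd 4 pt, 1:5; 24 h, 37 deg C, 5% CO2; detection reagent 10 min RT; luminescence.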
RORg inh = inhibitors of mouse ROR gamma transcriptional activity; P51450; Drosophila S2 Gal4-RORgamma UAS-luciferase reporter, 20 h; Potency, µM (top dose mostly 53.6 µM), without a hit: at the top dose activity change, negative = inhibition, most hits filed as inhibitors; 310,000 compounds, 5.4% hits; AID 2551; further: potency means the concentration at half of the fitted maximal effect; on the % scale 0 is the no-effect control and ±100 the full control effect; nearly all actives have a fitted effect of over 60% in size
Target sequence (P51450 whole entry, looked up, the tested form may be a part): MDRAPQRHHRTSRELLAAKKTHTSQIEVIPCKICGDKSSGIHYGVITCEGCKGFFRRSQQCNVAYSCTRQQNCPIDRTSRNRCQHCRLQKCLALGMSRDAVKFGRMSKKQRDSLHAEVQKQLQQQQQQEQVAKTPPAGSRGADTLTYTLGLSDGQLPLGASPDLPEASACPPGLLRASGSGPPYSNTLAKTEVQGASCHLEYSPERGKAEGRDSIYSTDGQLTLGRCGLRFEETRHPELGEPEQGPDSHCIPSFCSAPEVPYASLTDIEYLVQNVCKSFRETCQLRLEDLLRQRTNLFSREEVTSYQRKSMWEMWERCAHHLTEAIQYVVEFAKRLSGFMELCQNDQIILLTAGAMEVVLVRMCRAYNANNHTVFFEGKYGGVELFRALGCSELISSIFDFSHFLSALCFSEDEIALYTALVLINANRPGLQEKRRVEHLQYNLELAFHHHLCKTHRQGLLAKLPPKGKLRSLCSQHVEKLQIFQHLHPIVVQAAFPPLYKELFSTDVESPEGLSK
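Read-out: Photinus luciferase luminescence; inhibitors lower reporter signal. Insect Schneider cells with Gal4-ROR gamma fusion under metallothionein promoter, UAS reporter; 700 uM final copper sulfate induction, 20 hr, ambient temperature.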
ELG1 repair inh = inhibitors of ELG1-dependent DNA repair in HEK293T cells; Potency, µM (top dose mostly 46.1 µM), for inactives: at the top dose activity change, negative = inhibition, hits mostly inhibitors; 330,000 compounds, 2.3% hits; AID 504467; HEK293T ELG1-luciferase reporter, luminescence, 16 h; DNA damage induced by 5-fluorouridine; further: potency means the concentration at half of the fitted maximal effect; on the % scale 0 is the no-effect control and ±100 the full control effect; nearly all actives have a fitted effect of over 55% in size
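Luminescence from the luciferase reporter, measured 30 min after ONE-Glo reagent at room temperature, was the read-out. Beforehand, 2,000 cells per well were exposed for 16 hr at 37 °C to 5-fluorouridine together with compound or vehicle.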
BRCA1 expr up = increases BRCA1 expression | MCF7-BRCA1-FFLuc reporter, luminescence, 48 h; response scale: scaled: vehicle 0%, 10 µM genistein 100% | Potency, µM (series often up to 46.1 µM), for the others: at the top dose activation, actives largely listed as activators | 380,000 compounds, 1.1% hits | AID 624202; further: potency means the concentration at half of the fitted maximal effect; nearly all actives have a fitted effect of over 80% in size
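Cells: MCF7-BRCA1-FFLuc, 2000/well. Exposure: 48 h, 37 °C, 5% CO2. Read: luminescence, 15 min post-substrate. Controls: genistein 10 microM (maximal activation), DMSO (neutral).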
VP16 counter = inhibits Gal4-VP16 luciferase reporter, ROR gamma counter-screen. Drosophila S2 Gal4-VP16 UAS-luciferase, luminescence, 20 h. Potency, µM (top dose mostly 53.6 µM), without a hit: top-dose activity, negative = inhibition, actives largely listed as inhibitors. 310,000 compounds, 3.5% hits;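 further: Gal4-VP16 expression switched on by copper sulfate through the metallothionein promoter; potency means the concentration at half of the fitted maximal effect; on the % scale 0 is the no-effect control and ±100 the full control effect; nearly all actives have a fitted effect of over 50% in size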
Giardia killer = Giardia lamblia killing; 340,000 compounds, 0.15% hits; activity change, % at 7.66 µM, hits read low; Giardia lamblia trophozoite viability; in the data active means activity change below about -80%; inconclusive means between about -30% and that limit;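 further: parasites exposed to compound for two days anaerobically before the ATP read; on the % scale 0 is the no-effect control and ±100 the full control effect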
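Luminescence from cellular ATP indicates surviving trophozoites (100 cells/well) following 48 hrs anaerobic compound treatment at 37 deg C; signal develops 15-30 min at room temperature.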
* marks the source's active call; other numbers are inactive results; u = inconclusive; x = not tested or not shown; [ ] = remark or other dose. Unless noted, the call rests on the fitted dose curve; in most records, active means well fitted curve in the direction sought with a large enough effect; inconclusive means small, poorly fitted or top-dose-only effect, or another doubt; inactive means no such curve, though single readings can be large; an effect the other way counts as inactive or inconclusive.

SMILES	p53 reactivation	RORg inh	ELG1 repair inh	BRCA1 expr up	VP16 counter	Giardia killer
O=C(NC(=S)NNC(=O)c1cccs1)c1ccco1	12%	2.8µM*	0%	-43%	u	13
CCc1nc2ccc(C(=O)NCCN3CCCC3)cn2c1N(C)Cc1ccc(OC)cc1	x	x	x	3%	x	x
COCCn1c(C)cc(C(=O)COC(=O)c2cccc(O)c2)c1C	-10%	0.35µM*	u	-49%	0.63µM*	u
Cc1cccc(C(=O)Nc2nc3ccc(S(C)(=O)=O)cc3s2)c1	u	-23%	u	3.2µM*	u	-7
O=C(Nc1ccccc1)N1CCn2c1nc1ccccc12	8%	30%	13%	-60%	0%	-1
CC(C)(C)N=C1NN=C(c2cc3ccccc3o2)CS1	u	6.3µM*	u	u	u	5
COc1ccc(CCN2C(=O)c3ccccc3NC2c2cc(Cl)c(O)c(OC)c2)cc1 (stereo not given)	3%	33%	7.3µM*	-37%	3%	5
Cc1cc(C)c(NC(=O)c2ccccc2C(=O)c2ccccc2)c(C)c1	-4%	-2%	u	-11%	1%	-11
O=C(Nc1ccc2ccccc2c1)c1onc2c1CCCC2	33%	14µM*	u	u	u	28
CC(C)[C@H](NC(=O)C1CCN(S(=O)(=O)c2ccccc2)CC1)C(=O)NCc1ccco1	0%	-19%	13%	0%	-11%	2
Cc1ccc(C(=O)Nc2cccc(-c3cnc4ccccc4n3)c2)cc1	2%	-1%	4%	74%	4%	2
Cc1nn(Cc2cccc(C(=O)NC34CC5CC(CC(C5)C3)C4)c2)c(C)c1Br	23%	u	23µM*	0%	3%	-2
Cc1csc(NC(=O)CSc2nnc(-c3ccoc3C)o2)n1	u	-7%	u	10µM*	13%	5
Cc1ccc(C(=O)CN2C(=O)NC3(CCCCCC3)C2=O)c(C)c1	17%	x	u	6.3µM*	x	0
O=C(CCN1C(=O)/C(=C\c2ccccc2)SC1=S)NNC(=O)c1ccncc1	-1%	-21%	-2%	-11%	3%	-5
Cc1c(C(=O)Oc2cccc3cccnc23)oc2ccccc12	-4%	3.2µM*	-10%	-6%	6.3µM*	-14
CCOC(=O)CNC(=O)CSc1nc2cccnc2n1Cc1ccccc1	3%	7%	u	-2%	-3%	-3
Cn1c(=O)[nH]c(=O)c2c1nc(N1CCCC1)n2CCCSc1nc2ccccc2o1	2%	3%	u	-12%	-4%	-6
Cc1ccccc1NC(=O)c1[nH]cnc1C(=O)NN	0%	-18%	-1%	-14%	4%	-24
CCOc1ccc(Nc2c3ccccc3nc3ccccc23)cc1	-6%	18%	5.8µM*	-22%	u	0
Cc1nn(Cc2ccccc2)c(C)c1NC(=O)CSc1nc2sc3c(c2c(=O)n1C)CCC3	x	x	x	-20%	x	-5
CC(C)Cc1ccc(/C=C/C(=O)NC2CC2)cc1	u	u	u	5.6µM*	16µM*	-11
Cn1nnnc1SCCNCc1ccccc1OCc1ccccc1Cl	-5%	u	u	-34%	u	-16
Cc1ccc(NC(=S)N(CCN2CCOCC2)Cc2ccccc2F)cc1	-5%	u	2%	-5%	-8%	-3
O=C(N/N=C\C=C\c1ccc2c(c1)OCO2)c1cccnc1	u	5.6µM*	u	20%	11µM*	1
SMILES	p53 reactivation	RORg inh	ELG1 repair inh	BRCA1 expr up	VP16 counter	Giardia killer
O=C(NCCCN1CCOCC1)c1cccc(S(=O)(=O)Nc2cc(Cl)ccc2Cl)c1	1%	5%	-8%	-2%	8%	-12
Cc1csc(NC(=O)C(C)N2C(=O)c3ccccc3S2(=O)=O)n1 (stereo not given)	15%	-4%	0%	-8%	1%	-2
O=C(/C=C/c1ccccc1[N+](=O)[O-])NNC(=O)c1ccncc1	5%	x	3%	-4%	x	-18
CCOc1ccc(NC(=O)c2cc(Cl)nc3ccccc23)cc1	0%	1%	-12%	-76%	-2%	-5
COc1ccc(C2NN=C(c3ccc(C)cc3)S2)cc1OC (stereo not given)	u	2µM*	u	u	u	-10
CCOCCCNC(=O)/C(C#N)=C/c1ccc(-c2ccc(S(=O)(=O)N3CCOCC3)cc2)o1	-7%	42%	u	-67%	-10%	35
CCCn1nnc(NC(=O)c2ccc(-c3ccccc3)cc2)n1	9%	-2%	u	12%	28%	8
COc1ccc(NC(=O)c2ccc3snnc3c2)cc1	u	36%	u	6.3µM*	-1%	5
Oc1ccc(/C=N/Nc2nccnc2Cl)cc1	u	8%	u	71%	0%	-6
COCC(=O)Nc1ncc(S(=O)(=O)c2ccc([N+](=O)[O-])cc2)s1	3%	-34%	-7%	-12%	8%	4
CN(C)c1ccc(S(=O)(=O)NCC(=O)OCC(=O)Nc2cccc(Cl)c2)cc1[N+](=O)[O-]	1%	6%	3%	1%	-2%	-3
O=C(Nc1nnc(-c2ccco2)o1)c1ccc([N+](=O)[O-])s1	5%	0.89µM*	u	-68%	2.8µM*	-81*
CCOc1ncccc1C(=O)Nc1ccc(S(=O)(=O)N2CCCC2)cc1	0%	15%	-6%	13%	-15%	-4
COCC(C)NC(=O)COc1ccc(Cl)cc1Cl (stereo not given)	15%	-32%	-19%	14%	-10%	7
C=C(C)CNC(=S)Nc1cccc(N)n1	10%	2.8µM*	11%	2%	u	-1
O=C(NN=Cc1c(O)ccc2ccccc12)c1ccncc1	x	x	x	-94%	x	8
Cc1cc(C2CCCCC2)n(O)c(=O)c1	u	2µM*	u	-71%	2.2µM*	17
CCNC(=O)C1(C)CCN(C(=O)c2cccc(OC(C)=O)c2C)C1 (stereo not given)	x	x	x	2%	x	x

Compound activity from PubChem.
